Screens (PubChem BioAssay)
NPSR antagonist: neuropeptide S receptor (human) antagonism, cAMP | Potency, µM (titrated, usually from 38.3 µM), for inactives: at the top dose activity change, negative = inhibition, usual class: inhibitors | hit rate 1% among 220,000 | CHO-NPSR cells, cAMP TR-FRET, antagonist mode | AID 1461 | Q6W5P4; note: nearly all actives have a fitted effect of over 50% in size
rTrxR1 inhibitor: rat TrxR1 inhibition; O89049; recombinant rTrxR1, NADPH fluorescence consumption, selenite substrate; Potency, µM (top dose mostly 114 µM), without a hit: at the top dose activity change, negative = inhibition, most hits filed as inhibitors; hit rate 1% among 390,000; AID 588453; note: nearly all actives have a fitted effect of over 65% in size
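Rat TrxR1 (90 nM in the dispensed reagent) was pre-reduced with 400 uM NADPH for 5 min at room temperature, then incubated with compound for 15 min. After 400 uM selenite was added, NADPH fluorescence (Ex 340/Em 450 nm) was followed for 8 min.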
GALK inhibitor: blocks human galactokinase activity; P51570; Purified GALK, Kinase-Glo residual ATP luminescence; Potency, µM (top dose mostly 57.5 µM), without a hit: at the top dose activity change, negative = inhibition, hits mostly inhibitors; hit rate 0.007% among 270,000; AID 1868
Target sequence (P51570 whole entry, looked up): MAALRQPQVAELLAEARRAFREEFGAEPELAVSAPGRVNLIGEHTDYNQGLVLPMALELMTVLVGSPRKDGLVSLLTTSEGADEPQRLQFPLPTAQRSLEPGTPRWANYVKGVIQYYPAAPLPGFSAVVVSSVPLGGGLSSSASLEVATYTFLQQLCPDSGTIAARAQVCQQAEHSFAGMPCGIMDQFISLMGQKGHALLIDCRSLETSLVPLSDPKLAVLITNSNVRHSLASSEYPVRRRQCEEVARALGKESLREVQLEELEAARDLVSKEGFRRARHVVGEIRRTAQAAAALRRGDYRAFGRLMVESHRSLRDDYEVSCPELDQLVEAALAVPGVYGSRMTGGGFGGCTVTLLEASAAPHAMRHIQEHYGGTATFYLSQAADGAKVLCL
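Luminescence from leftover ATP (Ultra-Glo luciferase/luciferin) served as read-out after a 1 h room-temperature reaction of 5 nM GALK with 35 uM ATP and 100 uM galactose.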
TrxR1 substrate: is turned over as a substrate by rat TrxR1. hit rate 0.01% among 390,000. O89049. Potency, µM (top dose mostly 114 µM), without a hit: at the top dose activity change, negative = substrate turnover. purified TrxR1 substrate turnover, NADPH consumption readout; note: nearly all actives have a fitted effect of over 50% in size
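Rat TrxR1, dispensed at 90 nM, was prereduced with 400 uM NADPH (final) for 5 min at ~22 deg C, then incubated with compound 15 min before 400 uM selenite. A first-read NADPH fluorescence drop versus no-compound background flagged substrates.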
Starred values were filed as active, the others as inactive; ? = inconclusive; . = no result shown; ! = not active in a repeat; [ ] = another dose, or the depositor's remark. Most compounds without a hit are left out; they make up all but 1.2% or so of the library. Calls come from the whole dose curve; as a rule, active = well fitted curve in the direction sought with a large enough effect; inconclusive = small, poorly fitted or top-dose-only effect, or another doubt; inactive = no such curve, though single readings can be large; an effect the other way counts as inactive or inconclusive. % is set by controls: 0 for no effect and ±100 for the full control effect; potency is the fitted concentration of half-maximal effect.

SMILES	NPSR antagonist	rTrxR1 inhibitor	GALK inhibitor	TrxR1 substrate
Cc1ccnc2ccc([N+](=O)[O-])cc12	.	7.9%	.	-4.5%
O=C(NCc1ccco1)c1ccccc1NS(=O)(=O)c1ccc(Cl)s1	-8.9%[46.1 µM]	44.7µM*	-2.2%	1.3%
Cc1ccc2occ(CN3CCN(Cc4ccccc4)CC3)c(=O)c2c1	4.6%[46.1 µM]	.	2.2%	.
CCCc1ccc(Oc2cn[nH]c2-c2ccc(O)c(C)c2O)cc1	10µM*	26.3%	0.2%	5.0%
O=[N+]([O-])c1ccccc1Nc1c2ccccc2nc2ccccc12	-17.0%	11.5%	-1.2%	-2.9%
O=[N+]([O-])c1cc(S(=O)(=O)N2CCCCCC2)ccc1F	?	31.6µM*	-6.0%	-6.0%
Cc1nn(C)cc1/C=N/NC(=S)Nc1ccccc1	2µM*	0.6%	-0.4%	-0.5%
CC1=C(c2ccc(C)c(C)c2)S(=O)(=O)N(Cc2ccc(C(=O)NC(C)c3ccccc3)cc2)C1=O (stereo unspecified)	.	37.4%[57.1 µM]	.	48.1%[57.1 µM]
Oc1c(C(Nc2cccc(C(F)(F)F)c2)c2cccnc2)ccc2cccnc12 (stereo unspecified)	3.7%	14.1µM*	1.1%	-13.7%
CCc1cc(C(=O)/C=C/c2cc3c(cc2C)OCCO3)c(O)cc1O	.	8.2%	.	-5.5%
COc1cccc(NC(=O)CSc2ccc(-c3ccco3)nn2)c1	.	28.2µM*	-4.6%	5.0%
O=C1/C(=C/c2cccs2)SC(=S)N1NS(=O)(=O)c1ccccc1	50.7%	-26.4%	-12.3%	-12.3%
CCOC(=O)C1(C)Oc2ccccc2C(C(=O)OC)=C1C(=O)OC (stereo unspecified)	.	31.6µM*	.	1.7%
CC(C)(C)n1ncc2c(=O)n(Cc3cccc(OC(F)(F)F)c3)cnc21	.	13.4%	.	-7.1%
C#CCOCCOCCOCCNc1nc(N2CCN(C(=O)[C@H](CCCCN)n3cc([C@@H](N)C(C)CC)nn3)CC2)nc(N2CCN(C(=O)[C@H](Cc3cc4ccccc4[nH]3)n3cc([C@@H](N)CC(C)C)nn3)CC2)n1 (stereo partly specified)	-2.9%	25.1µM*	5.7%	0.8%
O=C(NCCc1ccccc1)c1ccc(=O)oc1	-6.3%[46.1 µM]	-19.2%	-2.5%	-18.9%
Cc1ccc(N2C(=O)CC(Sc3ccccc3C(=O)O)C2=O)c([N+](=O)[O-])c1 (stereo unspecified)	11.7%	79.4µM*	4.4%	-2.8%
CCC(=O)Nc1cccc(-c2cnc3ccccc3n2)c1	-14.1%[46.1 µM]	-7.6%	2.8%	-4.4%
COc1ccc2c(n1)Sc1nc3ccccc3nc1N2	13.3%	1.1%	0.6%	-2.8%
O=C1NC(=O)c2cc(Nc3ccccc3)c(Nc3ccccc3)cc21	12.6µM*	?	.	1.7%[57.1 µM]
CC(=O)c1sc(NC(=O)C2(F)C(F)(F)C(F)(F)C(F)(F)C(F)(F)C2(F)F)nc1C	-10.8%[46.1 µM]	35.5µM*	2.1%	?
CCCCn1c(NC(=O)c2ccccc2Cl)c(C#N)c2nc3ccccc3nc21	10µM*	?	-19.4%	?
CC(C)N(CCC(=O)c1ccc2ccccc2c1)Cc1ccccc1	-14.1%[46.1 µM]	3.16µM*	.	25.3%[57.1 µM]
CCOC(=O)N1C(=O)[C@@](CC)(c2ccccc2)N1C(=O)OCC	.	2.24µM*	.	-8.9%
COc1ccccc1-c1ccc(/C=C2/C=C(C)OC2=O)o1	-22.2%	?	.	68.6%
SMILES	NPSR antagonist	rTrxR1 inhibitor	GALK inhibitor	TrxR1 substrate
COC(=O)c1ccc(NC(=O)c2nc(S(=O)(=O)Cc3ccccc3F)ncc2Cl)cc1	.	8.91µM*	.	-1.1%
Cc1ccc(CNC(=O)CCS(=O)(=O)c2cccc3nonc23)cc1	-3.4%[46.1 µM]	56.2µM*	0.3%	-7.8%
CSc1nc2cc(Oc3cccc(Cl)c3Cl)c(Cl)cc2[nH]1	12.6µM*	17.6%	-3.7%	7.2%
CC1(C)CC(=O)C(C(C#Cc2ccccc2)C2=C(O)CC(C)(C)CC2=O)=C(O)C1	-15.2%[46.1 µM]	10µM*	-3.5%	-1.0%[57.1 µM]
COc1ccc(Cl)cc1N(C)c1nc(N2CCN(S(=O)(=O)c3ccc(C)cc3)CC2)c2ccccc2n1	.	26.7%	.	34.9%
CN(C)c1ccc(C=c2c3cc([N+](=O)[O-])ccc3n3c2cc(-c2ccccc2)[n+]3C)cc1	.	39.8µM*	.	-18.7%
C#CCOCCOCCOCCNc1nc(N2CCN(C(=O)[C@H](CCCCN)n3cc([C@@H](N)C(C)CC)nn3)CC2)nc(N2CCN(C(=O)[C@H](CCCCN)n3cc([C@@H](N)CO)nn3)CC2)n1 (stereo partly specified)	-25.3%	.	-1.3%	.
CC(C)/C=C/CN1CCN(CCCc2ccccc2)C(CCO)C1 (stereo unspecified)	.	15.1%[57.1 µM]	0.2%	10.1%[57.1 µM]
COc1cc2c(cc1OC)C(C)N(C(=O)c1cc3c(=O)oc4ccc(C)cc4c3s1)CC2 (stereo unspecified)	-16.7%	79.4µM*	.	24.5%
O=C(c1ccc(Nc2nc3ccccc3n3nnnc23)cc1)N1CCN(c2cccc(C(F)(F)F)c2)CC1	.	70.8µM*	.	24.8%
CCN1CCN(C(=O)c2cc(-c3cccnc3)nc3ccc(Br)cc23)CC1	12.9%[46.1 µM]	-6.4%	3.6%	-6.7%
O=C1S/C(=C\c2ccc(N3CCOCC3)o2)C(=O)N1Cc1c(F)cccc1Cl	?	2.51µM*	-1.7%	4.5%[57.1 µM]
CC(/C=C/c1ccco1)=N\NC(=O)C(O)c1ccccc1 (stereo unspecified)	-8.0%	17.8µM*	0.6%	-13.4%
O=C(OCn1ncc(Cl)c(Cl)c1=O)c1cccc(C(F)(F)F)c1	?	15.8µM*	-6.4%	2.6%
O=C(Cc1cccs1)N/N=C/C=C/c1ccco1	-32.6%	44.7µM*	.	-14.4%
CCCCCCN(C(=O)CCl)c1ccccc1	-38.9%	17.8µM*	3.9%	-3.3%
O=C1N(c2ccccc2)C[C@@H]2C[C@@H](c3cccs3)N3CCC[C@@]123	23.4%	20µM*	4.6%	3.8%
Cc1ccc(C(C2C(=O)CC(C)(C)CC2=O)C2C(=O)CC(C)(C)CC2=O)s1	-13.4%[46.1 µM]	39.8µM*	-1.5%	-13.2%
CCn1nc(C)cc1C(=O)Sc1ccc(Cl)cc1Cl	1.7%	?	-0.3%	7.4%
O=C(CC1SC(=O)N(c2ccccc2)C1=O)Nc1ccccc1 (stereo unspecified)	-25.4%[46.1 µM]	-8.9%	-1.8%	-1.6%
Cc1cc(/C=C/c2ccnc3ccccc23)ccc1N	.	-5.1%	.	-9.1%
Cc1noc(/C=C/c2ccco2)c1S(=O)(=O)N1CCC(C(=O)NC(C)c2ccccc2)CC1 (stereo unspecified)	-20.5%[46.1 µM]	?	1.6%	7.0%[57.1 µM]
CCCC(=O)NC(=S)Nc1ccccc1C(=O)OC	-10.5%[46.1 µM]	-12.2%[57.1 µM]	.	5.0%[57.1 µM]
O=C(O)c1ccccc1SC1CC(=O)N(c2ccc3c(c2)OCO3)C1=O (stereo unspecified)	9.0%	39.8µM*	2.9%	7.7%
CC1(c2ccc([N+](=O)[O-])cc2)NC(=O)NC1=O (stereo unspecified)	.	3.9%	-1.1%	-1.2%
SMILES	NPSR antagonist	rTrxR1 inhibitor	GALK inhibitor	TrxR1 substrate
CC(C)(C)n1ncc2c(=O)n(Cc3cccc(C(F)(F)F)c3Cl)cnc21	.	16.8%[57.1 µM]	.	-2.8%
COc1ccc2c(c1)c(C(=O)CN(C)C)c(C)n2C	.	-19.3%	.	-0.7%
COc1ccc(-c2c(C#Cc3ccsc3)c3ccccc3n2C)cc1	.	10µM*	.	14.4%[57.1 µM]
O=[N+]([O-])c1cc(/C=N\Nc2nccs2)ccc1O	2.51µM*	.	-1.0%	.
N[C@@H](Cc1ccc(O)cc1)C(=O)NO	.	15.6%	.	15.5%
Nc1cccnc1Sc1ccc(Cl)cc1	9.2%[46.1 µM]	?	-1.9%	18.1%
CC1C=CCC2C(=O)N(c3cccc(C(=O)NCc4ccccc4)c3)C(=O)C12 (stereo unspecified)	.	13.0%	-1.2%	6.0%
CCCCCCCCCC[n+]1ccc(/C=C/c2c(C)[nH]c3ccccc23)cc1	.	?	.	1.6%
